Inconclusive results are not listed. Calls of active or inactive are those of the source.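 How the source made its calls, unless noted: active means response below a set limit, under 55% cells CD8-positive and vesicle-bound, and CD8 cells' 90th-percentile brightness under 279; inactive means the rest.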
Experiments:
[1] = yeast TOR pathway RPL19A-GFP modulators, primary screen, cell-based, S. cerevisiae, multiplex flow cytometry (AID 1862; in the data active means percent of DMSO control GFP below about 86%;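 further: lower values mimic rapamycin by blocking the RPL19A rise seen in DMSO cells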); settings: S. cerevisiae RPL19A-GFP strain, flow cytometry fluorescence, 3 h; at 10 µM; stronger effect = lower value
[2] = modulators of MEP2-GFP levels in yeast, primary screen, S. cerevisiae, multiplex flow cytometry (AID 1867;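 active means GFP response, as percent of the DMSO control, above the screen-wide mean plus 3 SD, about 139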;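 further: median GFP channel fluorescence of barcode-gated MEP2-GFP cells measured by flow cytometry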); settings: S. cerevisiae MEP2-GFP strain, 3 h, at 10 µM, stronger effect = higher value, 100% means same as DMSO wells
[3] = modulators of CIT2-GFP expression in yeast, primary screen, S. cerevisiae, GFP fusion, multiplex flow cytometry (AID 1870;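 active means percent response above a set limit, the screen-wide mean plus 3 SD, cut at about 130% in these data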;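 further: barcoded CIT2-GFP strain pooled with four other GFP strains with rapamycin as positive control; median GFP fluorescence per well over plate mean of DMSO wells so 100% = DMSO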); settings: 3 h, at 10 µM, stronger effect = higher value
[4] = modulators of LAP4-GFP expression in yeast, primary screen, S. cerevisiae, multiplex flow cytometry (AID 1873;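 active means GFP signal, as percent of the solvent control, above the screen mean plus 3 SD, about 149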); settings: 3 h, at 10 µM, stronger effect = higher value
[5] = modulators of AGP1-GFP expression in yeast TOR pathway, primary screen, cell-based, multiplex flow cytometry, S. cerevisiae (AID 1887;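 active means GFP signal above the screen-wide mean plus 3 SD, that is over about 124.5% of the solvent control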;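 further: AGP1-GFP fusion strain of S. cerevisiae within a five-strain barcoded multiplex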); settings: 3 h, at 10 µM, stronger effect = higher value
[6] = inhibitors of CD8+ T cell-vesicle binding, pilot screen, LFA-1/ICAM-1 modulator project, MLPCN validation set, flow cytometry (AID 2523); settings: 2C mouse CD8+ T cells, at 7 µM, stronger effect = lower value; double positive events: measured here: CD8+/vesicle+ event percentage;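 on vesicle binding response: mean PE anti-B7-1 fluorescence of CD8+ cells relative to row control; 100% = QL9-loaded vesicles with DMSO vehicle in the same plate row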
[7] = biological target: Integrin beta-1 (Homo sapiens) + Integrin alpha-4 (Homo sapiens) (UniProt P13612+P05556); experiment: inhibition of HUTS-21 binding to VLA-4, pilot screen, VLA-4 allosteric modulator project, U937 cells, HUTS-21 mAb, flow cytometry, validation set (AID 2674;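 active means inhibition above 50%, about 3 SD of the validation set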;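 further: antibody binding induced by the VLA-4 ligand LDV present at three times its Kd; 0% = LDV ligand with antibody and no compound and 100% = antibody without LDV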); settings: HUTS-21 LIBS mAb binding, at 6.7 µM, stronger effect = higher value, binding induced by LDV ligand
Integrin beta-1 (Homo sapiens) + Integrin alpha-4 (Homo sapiens), sequence (P05556 whole entry, looked up): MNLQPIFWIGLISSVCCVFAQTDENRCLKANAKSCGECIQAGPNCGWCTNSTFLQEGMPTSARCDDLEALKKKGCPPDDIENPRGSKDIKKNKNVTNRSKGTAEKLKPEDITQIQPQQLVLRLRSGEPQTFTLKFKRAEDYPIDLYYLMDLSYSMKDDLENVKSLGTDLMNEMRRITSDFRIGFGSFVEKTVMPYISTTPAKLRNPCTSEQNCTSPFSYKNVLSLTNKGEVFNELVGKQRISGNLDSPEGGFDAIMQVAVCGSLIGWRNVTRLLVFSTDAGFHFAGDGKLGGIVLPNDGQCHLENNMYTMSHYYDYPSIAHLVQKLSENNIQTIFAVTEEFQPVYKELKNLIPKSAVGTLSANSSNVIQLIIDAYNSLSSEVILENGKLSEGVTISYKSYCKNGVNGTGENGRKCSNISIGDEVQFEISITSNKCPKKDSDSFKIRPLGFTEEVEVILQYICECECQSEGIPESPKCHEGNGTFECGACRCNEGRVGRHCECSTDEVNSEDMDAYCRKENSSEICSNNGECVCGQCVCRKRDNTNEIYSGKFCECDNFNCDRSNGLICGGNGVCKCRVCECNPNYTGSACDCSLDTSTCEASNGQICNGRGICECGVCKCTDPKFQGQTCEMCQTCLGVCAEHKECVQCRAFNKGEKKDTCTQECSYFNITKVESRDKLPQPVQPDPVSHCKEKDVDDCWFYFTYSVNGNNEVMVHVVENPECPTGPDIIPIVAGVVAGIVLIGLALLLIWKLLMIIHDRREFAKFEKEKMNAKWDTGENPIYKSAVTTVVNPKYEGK
Integrin beta-1 (Homo sapiens) + Integrin alpha-4 (Homo sapiens), sequence (P13612 whole entry, looked up): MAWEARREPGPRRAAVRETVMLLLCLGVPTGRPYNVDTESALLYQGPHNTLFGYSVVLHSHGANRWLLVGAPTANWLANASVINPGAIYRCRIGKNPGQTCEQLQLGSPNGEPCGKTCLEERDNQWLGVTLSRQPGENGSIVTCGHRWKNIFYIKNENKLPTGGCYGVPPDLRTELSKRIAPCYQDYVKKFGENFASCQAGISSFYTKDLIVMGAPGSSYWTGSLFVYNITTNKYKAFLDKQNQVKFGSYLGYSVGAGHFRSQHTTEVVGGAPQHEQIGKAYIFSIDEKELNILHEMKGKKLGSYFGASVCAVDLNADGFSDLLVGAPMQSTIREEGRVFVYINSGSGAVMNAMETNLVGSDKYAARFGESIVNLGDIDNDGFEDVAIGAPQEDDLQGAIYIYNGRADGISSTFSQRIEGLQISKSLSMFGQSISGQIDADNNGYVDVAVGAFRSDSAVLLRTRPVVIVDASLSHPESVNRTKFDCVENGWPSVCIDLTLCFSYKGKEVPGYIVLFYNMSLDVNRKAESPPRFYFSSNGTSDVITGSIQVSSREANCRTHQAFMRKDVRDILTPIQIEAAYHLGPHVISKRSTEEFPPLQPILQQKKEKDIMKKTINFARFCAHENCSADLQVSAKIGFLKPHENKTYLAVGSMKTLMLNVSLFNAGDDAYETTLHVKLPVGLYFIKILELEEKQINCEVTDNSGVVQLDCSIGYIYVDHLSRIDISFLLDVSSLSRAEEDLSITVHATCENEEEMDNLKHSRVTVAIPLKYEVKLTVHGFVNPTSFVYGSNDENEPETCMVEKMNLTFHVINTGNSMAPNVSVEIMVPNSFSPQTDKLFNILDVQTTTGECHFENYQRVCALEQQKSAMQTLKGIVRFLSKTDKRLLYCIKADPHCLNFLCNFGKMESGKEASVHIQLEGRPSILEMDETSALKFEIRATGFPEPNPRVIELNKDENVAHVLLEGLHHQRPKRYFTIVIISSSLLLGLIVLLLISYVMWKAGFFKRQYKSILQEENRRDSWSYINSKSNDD

[8] = superoxide lowering in aged yeast cells, pilot screen, validation compound set (AID 2706;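 active means superoxide response below 65% of plate, a cut near 3 SD across the whole screen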;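 further: yeast exposed to compound for one week at 30 degrees C before staining; 100% = mean of all compound wells on the same plate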); settings: S. cerevisiae aging, superoxide DHE fluorescence; at 10 µM; stronger effect = lower value
[9] = biological target: Beta-adrenergic receptor kinase 1 (Homo sapiens) (UniProt P25098); experiment: GRK2 binders displacing RNA aptamer, biochemical, validation, human GRK2, bead flow cytometry (AID 488806;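 active means aptamer binding inhibition above 30%, about 3 SD of noise from non-fluorescent compounds; inactive means inhibition at or below 30%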); settings: bead-bound GRK2, FAM-aptamer displacement, at 10 µM, stronger effect = higher value
Beta-adrenergic receptor kinase 1 (Homo sapiens), sequence (P25098 whole entry, looked up): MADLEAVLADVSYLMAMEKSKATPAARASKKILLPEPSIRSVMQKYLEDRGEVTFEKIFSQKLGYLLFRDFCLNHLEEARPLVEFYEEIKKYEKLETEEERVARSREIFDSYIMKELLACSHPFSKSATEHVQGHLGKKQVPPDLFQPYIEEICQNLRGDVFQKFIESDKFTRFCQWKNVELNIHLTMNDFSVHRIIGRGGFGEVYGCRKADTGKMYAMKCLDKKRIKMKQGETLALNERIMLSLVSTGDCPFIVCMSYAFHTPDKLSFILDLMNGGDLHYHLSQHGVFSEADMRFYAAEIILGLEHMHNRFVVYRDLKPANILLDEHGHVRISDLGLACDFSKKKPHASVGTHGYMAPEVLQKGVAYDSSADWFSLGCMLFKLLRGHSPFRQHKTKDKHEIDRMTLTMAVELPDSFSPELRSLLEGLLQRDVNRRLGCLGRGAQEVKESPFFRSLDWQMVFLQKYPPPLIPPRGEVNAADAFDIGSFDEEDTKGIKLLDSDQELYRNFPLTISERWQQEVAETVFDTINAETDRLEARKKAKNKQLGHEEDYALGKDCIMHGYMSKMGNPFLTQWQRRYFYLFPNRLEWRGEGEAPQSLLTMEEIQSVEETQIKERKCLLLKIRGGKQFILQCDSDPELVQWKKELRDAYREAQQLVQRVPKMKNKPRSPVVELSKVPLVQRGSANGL

[10] = biological target: Beta-2 adrenergic receptor (Homo sapiens) (UniProt P07550); experiment: beta2AR agonists driving receptor internalization, pilot screen, cell-based, FAP fluorogen, flow cytometry, validation set (AID 504459;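 active means percent response above 42, roughly 3 SD of non-fluorescent test compounds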;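 further: agonist-driven loss of surface beta2AR via internalization measured by FAP dye flow cytometry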); settings: Am2.2-beta2AR cells, FAP surface receptor flow cytometry; at 10 µM; stronger effect = higher value
Beta-2 adrenergic receptor (Homo sapiens), sequence (P07550 whole entry, looked up): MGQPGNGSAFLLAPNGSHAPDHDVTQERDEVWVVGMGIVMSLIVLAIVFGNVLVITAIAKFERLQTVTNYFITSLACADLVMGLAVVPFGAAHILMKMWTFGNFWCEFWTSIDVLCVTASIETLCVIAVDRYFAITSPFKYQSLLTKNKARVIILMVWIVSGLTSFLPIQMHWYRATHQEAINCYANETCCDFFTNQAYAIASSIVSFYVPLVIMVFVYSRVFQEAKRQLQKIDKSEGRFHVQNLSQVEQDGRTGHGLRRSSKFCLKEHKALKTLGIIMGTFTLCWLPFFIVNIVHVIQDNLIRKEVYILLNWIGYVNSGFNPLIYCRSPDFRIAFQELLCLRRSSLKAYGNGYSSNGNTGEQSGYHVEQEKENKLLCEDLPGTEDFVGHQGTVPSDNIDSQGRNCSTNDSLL

[11] = biological target: AP-2 complex subunit beta (Homo sapiens) (UniProt P63010); experiment: inhibitors of arrestin peptide binding to AP2, pilot screen, biochemical, validation set, GST-AP2 beads, flow cytometry (AID 504541;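 active means inhibition above 54%, about 3 SD of non-fluorescent compounds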;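 further: AP2 carries R879A mutation and is captured from E. coli lysate; bead-bound FITC arrestin peptide fluorescence measuring arrestin peptide binding to AP2; 0% = DMSO wells and 100% = excess unlabeled arrestin peptide control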); settings: FITC arrestin peptide, at 10 µM, stronger effect = higher value, AP2 beta2 appendage fragment, R879A mutant
AP-2 complex subunit beta (Homo sapiens), sequence (P63010 whole entry, looked up, the tested form may be a part, one chain of several): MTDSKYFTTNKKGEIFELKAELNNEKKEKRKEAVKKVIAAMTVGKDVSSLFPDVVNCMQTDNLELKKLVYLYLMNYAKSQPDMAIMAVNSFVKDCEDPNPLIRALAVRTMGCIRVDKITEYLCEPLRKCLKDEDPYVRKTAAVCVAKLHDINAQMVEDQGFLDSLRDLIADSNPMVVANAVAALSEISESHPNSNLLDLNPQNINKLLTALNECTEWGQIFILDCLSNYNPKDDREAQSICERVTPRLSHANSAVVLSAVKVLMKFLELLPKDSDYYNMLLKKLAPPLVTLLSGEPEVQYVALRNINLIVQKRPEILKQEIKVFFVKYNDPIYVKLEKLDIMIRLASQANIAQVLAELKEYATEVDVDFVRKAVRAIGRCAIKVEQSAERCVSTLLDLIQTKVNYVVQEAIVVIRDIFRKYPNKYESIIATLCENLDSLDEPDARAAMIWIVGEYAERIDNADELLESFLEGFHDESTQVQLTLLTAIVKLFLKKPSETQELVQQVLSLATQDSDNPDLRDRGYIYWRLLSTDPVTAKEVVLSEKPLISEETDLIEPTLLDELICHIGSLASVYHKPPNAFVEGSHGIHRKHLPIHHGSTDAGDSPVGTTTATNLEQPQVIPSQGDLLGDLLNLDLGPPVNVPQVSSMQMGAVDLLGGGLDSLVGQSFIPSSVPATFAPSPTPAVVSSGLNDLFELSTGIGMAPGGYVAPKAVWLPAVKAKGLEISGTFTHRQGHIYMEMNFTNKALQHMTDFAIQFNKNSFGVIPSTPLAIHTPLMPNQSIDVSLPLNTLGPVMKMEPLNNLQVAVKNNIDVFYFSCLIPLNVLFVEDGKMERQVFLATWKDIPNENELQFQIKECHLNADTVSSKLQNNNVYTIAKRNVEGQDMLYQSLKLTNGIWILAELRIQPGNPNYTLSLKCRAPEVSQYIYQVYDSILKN

[12] = yeast V-ATPase proton transport modulators, S. cerevisiae, pHLuorin, HTS validation (AID 504600; in the data active means response above about 15%;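 further: plate controls were DMSO for no effect and reference compound for full effect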); settings: S. cerevisiae pHLuorin cytosolic pH, at 10 µM, stronger effect = higher value
[13] = system: anti-desmoglein-3 scFv antibody binding to human DSG3; experiment: inhibitors of anti-DSG3 scFv binding to DSG3, pilot screen, biochemical, validation compound set, bead-based, flow cytometry (AID 588368;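 active means binding below the plate cutoff, the plate median minus 3 SD, with a reading above zero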;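 further: signal is the median channel fluorescence of bead-bound GFP antibody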); settings: Protein G beads, DSG3-Fc, scFv-GFP binding, at 10 µM, stronger effect = lower value
[14] = inhibitors of fungal efflux pumps CDR1, CDR2, MDR1, pilot screen, validation compound set, multiplex, phenotypic (AID 588506;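 active means efflux inhibition above 0.42, the validation set average plus 4 SD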;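 further: Nile Red retained in cells so higher fluorescence means more efflux inhibition; 0 = negative control wells and 1 = enniatin B 25 µM full block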); settings: S. cerevisiae pump-expressing triplex, Nile Red efflux flow cytometry; at 10 µM; stronger effect = higher value; the pumps come from Candida albicans
[15] = biological target: ATP-binding cassette sub-family B member 6 (Homo sapiens) (UniProt Q9NP58); experiment: ABCB6 transporter inhibitors, pilot screen, K562-ABCB6 cells, flow cytometry, validation set (AID 588550;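 active means inhibition above the screen-wide mean plus 3 SD, about 51%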;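 further: 0% = DMSO wells and 100% = benzethonium chloride 70 µM positive control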); settings: K562-ABCB6 porphyrin accumulation, 1 h, at 10 µM, stronger effect = higher value
ATP-binding cassette sub-family B member 6 (Homo sapiens), sequence (Q9NP58 whole entry, looked up): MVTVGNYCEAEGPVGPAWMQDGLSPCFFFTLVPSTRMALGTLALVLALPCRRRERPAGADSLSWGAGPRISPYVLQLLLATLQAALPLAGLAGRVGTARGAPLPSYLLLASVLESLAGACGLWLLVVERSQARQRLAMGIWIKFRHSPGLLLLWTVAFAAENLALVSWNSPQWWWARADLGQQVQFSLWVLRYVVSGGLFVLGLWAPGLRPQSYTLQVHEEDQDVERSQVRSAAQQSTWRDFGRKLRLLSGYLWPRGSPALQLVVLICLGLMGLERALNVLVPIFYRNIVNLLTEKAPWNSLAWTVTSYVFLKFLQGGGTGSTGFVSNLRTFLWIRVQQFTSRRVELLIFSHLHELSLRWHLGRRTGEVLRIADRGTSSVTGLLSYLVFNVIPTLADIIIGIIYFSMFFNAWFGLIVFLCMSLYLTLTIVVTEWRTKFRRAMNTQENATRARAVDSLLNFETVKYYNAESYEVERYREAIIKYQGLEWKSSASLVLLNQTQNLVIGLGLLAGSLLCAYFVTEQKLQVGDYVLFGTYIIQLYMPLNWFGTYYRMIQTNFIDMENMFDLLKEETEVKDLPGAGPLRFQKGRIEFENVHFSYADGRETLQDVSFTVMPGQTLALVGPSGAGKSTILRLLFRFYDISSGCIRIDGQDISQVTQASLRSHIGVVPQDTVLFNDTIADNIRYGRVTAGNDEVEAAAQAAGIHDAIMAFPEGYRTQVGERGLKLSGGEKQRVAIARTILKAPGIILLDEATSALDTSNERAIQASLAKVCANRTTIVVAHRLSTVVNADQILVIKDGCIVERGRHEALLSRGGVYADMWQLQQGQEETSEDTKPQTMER

[16] = promoters of myeloid differentiation in arrested cells, primary screen, cell-based, GFP/MAC1 double positive, flow cytometry, validation set (AID 588685;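 active means differentiation response of at least 50%, scaled between solvent and reference control, from cells with both markers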;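 further: compound exposure lasts four days before antibody staining and flow analysis; 0% = DMSO wells and 100% = 5 µM fulvestrant positive control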); settings: ER-HoxA9 marrow cells, stronger effect = higher value, normalized: vehicle 0, fulvestrant 100

SMILES | percent of DMSO control GFP [1] | GFP response vs DMSO [2] | percent response of DMSO control [3] | GFP response vs DMSO [4] | GFP response, % of DMSO [5] | double positive events [6] [%] | vesicle binding response [6] | inhibition [7] | superoxide response (% of plate) [8] | aptamer binding inhibition [9] | response [10] | inhibition [11] | response [12] | binding (% of control) [13] | efflux inhibition (fraction of control) [14] | inhibition [15] | differentiation response [16]
COc1ccc(OC(C)C(=O)Nc2ccccc2F)cc1 (stereo unspecified) | 102% (inactive) | 99.7% (inactive) | 102% (inactive) | 108% (inactive) | 99.3% (inactive) | 58.4 | 151% (inactive) | 25.7% (inactive) | 90.6% (inactive) | 0% (inactive) | 6.77% (inactive) | -5.67% (inactive) | 0.03% (inactive) | 104% (inactive) | -0.15 (inactive) | 8% (inactive) | -6.03% (inactive)
Cn1c(=O)c2[nH]cnc2n(C)c1=O | 90.9% (inactive) | 133% (inactive) | 96.6% (inactive) | 80.9% (inactive) | 87.7% (inactive) | 67.8 | 159% (inactive) | -1.3% (inactive) | 95.3% (inactive) | 4% (inactive) | -0.49% (inactive) | -6.69% (inactive) | -2.04% (inactive) | 101% (inactive) | -0.46 (inactive) | 9% (inactive) | -2.46% (inactive)
CC(C)C(=O)Nc1cccnc1 | 103% (inactive) | 99.6% (inactive) | 99.6% (inactive) | 115% (inactive) | 106% (inactive) | 68.8 | 294% (inactive) | 21.4% (inactive) | 85.9% (inactive) | 4% (inactive) | 0.35% (inactive) | -1.65% (inactive) | 4.74% (inactive) | 99.3% (inactive) | -0.13 (inactive) | -4% (inactive) | 0% (inactive)
O=C(OCCNC(=O)c1ccc2ccccc2n1)c1ccc(F)cc1 | 103% (inactive) | 110% (inactive) | 97.8% (inactive) | 87.4% (inactive) | 88.9% (inactive) | 58.4 | 241% (inactive) | 2.66% (inactive) | 114% (inactive) | 0% (inactive) | 4.51% (inactive) | 2.3% (inactive) | 1.13% (inactive) | 99.2% (inactive) | -0.04 (inactive) | 0% (inactive) | 8.06% (inactive)
O=C(CN1C(=O)c2ccccc2C1=O)Nc1cccc([N+](=O)[O-])c1 | 103% (inactive) | 98.7% (inactive) | 109% (inactive) | 100% (inactive) | 106% (inactive) | 61.2 | 130% (inactive) | -18.5% (inactive) | 94.2% (inactive) | -3% (inactive) | -3.16% (inactive) | 35% (inactive) | -0.16% (inactive) | 101% (inactive) | 0.005 (inactive) | 7% (inactive) | -10.4% (inactive)
Cc1c(O)c(=O)ccn1C | 90.4% (inactive) | 121% (inactive) | 103% (inactive) | 76.5% (inactive) | 95.4% (inactive) | 64.3 | 412% (inactive) | 6.46% (inactive) | 99.1% (inactive) | 1% (inactive) | -11.3% (inactive) | -9.42% (inactive) | 3.11% (inactive) | 102% (inactive) | 0.27 (inactive) | 9% (inactive) | -3.28% (inactive)
O=C(NCc1ccc2c(c1)OCO2)c1ccc2c(c1)OCCO2 | 101% (inactive) | 105% (inactive) | 105% (inactive) | 92.6% (inactive) | 101% (inactive) | 61 | 132% (inactive) | 11% (inactive) | 104% (inactive) | -1% (inactive) | 0.83% (inactive) | -6.32% (inactive) | -0.38% (inactive) | 103% (inactive) | -0.21 (inactive) | 11% (inactive) | 20.3% (inactive)
COCCCN1C(=O)C(=O)/C(=C(/O)c2ccc3c(c2)CC(C)O3)C1c1cccnc1 (stereo unspecified) | 101% (inactive) | 102% (inactive) | 101% (inactive) | 114% (inactive) | 111% (inactive) | 59 | 137% (inactive) | 3.14% (inactive) | 97.1% (inactive) | -1% (inactive) | -22.5% (inactive) | 1.96% (inactive) | -1.78% (inactive) | 108% (inactive) | 0 (inactive) | 4% (inactive) | -9.91% (inactive)
CC(C)N1C(=O)/C(=C\c2nc3ccccc3c(=O)[nH]2)c2ccccc21 | 103% (inactive) | 106% (inactive) | 103% (inactive) | 128% (inactive) | 93.8% (inactive) | 60.8 | 157% (inactive) | -7.25% (inactive) | 125% (inactive) | 6% (inactive) | 32.8% (inactive) | -10.5% (inactive) | -1.63% (inactive) | 101% (inactive) | -0.1 (inactive) | 6% (inactive) | -21.6% (inactive)
CCn1c(/C=C/c2ccccc2)nc2ccccc2c1=O | 98.8% (inactive) | 111% (inactive) | 78.7% (inactive) | 122% (inactive) | 92.6% (inactive) | 59.1 | 134% (inactive) | 7.76% (inactive) | 102% (inactive) | 3% (inactive) | 18.5% (inactive) | -8.94% (inactive) | 1.61% (inactive) | 101% (inactive) | 0.08 (inactive) | 7% (inactive) | 18.4% (inactive)
COc1ccc(CNC(=O)c2c(O)c3cccc4c3n(c2=O)CCC4)cc1 | 104% (inactive) | 105% (inactive) | 93.9% (inactive) | 94.4% (inactive) | 99.4% (inactive) | 57.5 | 18.9% (inactive) | -7.47% (inactive) | 96.7% (inactive) | 9% (inactive) | 4.63% (inactive) | 7.55% (inactive) | -1.56% (inactive) | 99.5% (inactive) | 0.62 (active) | 5% (inactive) | 1.17% (inactive)
COc1ccc2oc(-c3ccco3)cc(=O)c2c1 | 103% (inactive) | 92.4% (inactive) | 100% (inactive) | 88% (inactive) | 83.7% (inactive) | 59.1 | 23.9% (inactive) | -8.9% (inactive) | 96.6% (inactive) | 3% (inactive) | -0.39% (inactive) | -28.7% (inactive) | 2.89% (inactive) | 100% (inactive) | -0.28 (inactive) | 8% (inactive) | -3.4% (inactive)
CC(=O)Nc1ccc(CN2CCN(C3CCCCC3)C(CCO)C2)cc1 (stereo unspecified) | 102% (inactive) | 104% (inactive) | 101% (inactive) | 114% (inactive) | 120% (inactive) | 62.8 | 172% (inactive) | -0.27% (inactive) | 102% (inactive) | 0% (inactive) | -18.9% (inactive) | -3.58% (inactive) | -1.9% (inactive) | 111% (inactive) | 0.12 (inactive) | 2% (inactive) | -10.9% (inactive)
CCc1oc2ccccc2c1C(=O)c1cc(Br)c(O)c(Br)c1 | 92.2% (inactive) | 117% (inactive) | 106% (inactive) | 78.1% (inactive) | 91% (inactive) | 65.3 | 165% (inactive) | 7.43% (inactive) | 118% (inactive) | 4% (inactive) | 2.6% (inactive) | -0.81% (inactive) | 15.2% (active) | 102% (inactive) | 0.01 (inactive) | 12% (inactive) | 9.83% (inactive)
Cc1ccc(C(=O)Nc2ccc(O)cc2C(=O)O)cc1C | 105% (inactive) | 99.6% (inactive) | 102% (inactive) | 75.2% (inactive) | 86.8% (inactive) | 58.8 | 274% (inactive) | 9.13% (inactive) | 103% (inactive) | 3% (inactive) | 51.5% (active) | -1.05% (inactive) | 1.04% (inactive) | 106% (inactive) | 0.05 (inactive) | -4% (inactive) | 5.6% (inactive)
CC(=O)SC1CC2=CC(=O)CCC2(C)C2CCC3(C)C(CCC34CCC(=O)O4)C12 (stereo unspecified) | 103% (inactive) | 103% (inactive) | 107% (inactive) | 109% (inactive) | 107% (inactive) | 64.4 | 247% (inactive) | -3.57% (inactive) | 98.5% (inactive) | 5% (inactive) | -4.96% (inactive) | -8.52% (inactive) | 1.6% (inactive) | 100% (inactive) | -0.04 (inactive) | -3% (inactive) | 3.18% (inactive)
CCN(CC)CC#CCOC(=O)C(O)(c1ccccc1)C1CCCCC1 (stereo unspecified) | 91.1% (inactive) | 132% (inactive) | 110% (inactive) | 83.1% (inactive) | 91.2% (inactive) | 62.3 | 181% (inactive) | 10.3% (inactive) | 112% (inactive) | 4% (inactive) | 14.8% (inactive) | -2.84% (inactive) | -0.18% (inactive) | 104% (inactive) | 0.3 (inactive) | 8% (inactive) | -1.64% (inactive)
CC(C)Oc1ccc2c(=O)c(-c3ccccc3)coc2c1 | 86.5% (inactive) | 101% (inactive) | 106% (inactive) | 83.1% (inactive) | 94% (inactive) | 66.7 | 209% (inactive) | -7.12% (inactive) | 94.6% (inactive) | 0% (inactive) | 1.13% (inactive) | 2.38% (inactive) | 1.01% (inactive) | 101% (inactive) | -0.53 (inactive) | 13% (inactive) | -5.73% (inactive)
